Molecules are shown by their SMILES. “And” between values parts separate entries of the source, which are not always exact repeats. Identical values can stand only once. Measured potencies and affinities stand elsewhere.

Assay [1] has as its system Staphylococcus aureus. The settings on record: Concentration 32 ug.mL-1; ASSAY_TEST Inhibition of Bacterial Growth; detection method Absorption (OD600); MEDIA CAMHB; plate type 384well; NBS; CORNING #3640; time 18 hr.
The test system of assay [2] is Escherichia coli. The settings on record: Concentration 32 ug.mL-1, ASSAY_TEST Inhibition of Bacterial Growth, detection method Absorption (OD600), MEDIA CAMHB, plate type 384well, NBS, CORNING #3640, time 18 hr.

Consider `[N-]=[N+]=NCC(=O)c1ccc(Br)cc1`, for which the Inhibition in assay [1] was 26.38%; in assay [2], 9.41%. As to `CNCc1cn(C)c2ccc(OC)cc12.Cl`, the Inhibition in assay [1] was 14.24%; in assay [2], 17.26%. As to `C#CCN1CCc2nc3ncccc3c(N)c2C1.Cl`, the Inhibition in assay [1] is reported as 20.08%; in assay [2] it was -15.24%. For `N#Cc1cc(C#N)c(N2C3CCC2CC3)nc1N` the same measures were -1.36% and 10.18%. For `Cc1nc(N)c(C#N)cc1C(=O)O` the same measures were 4.41% and -9.15%. The matching figures for `CN(C)C(=O)Oc1ccc(CCl)c2cccnc12`: 22.39% and -10.05%. With `CN1CC=C(c2cccn2C)CC1.Cl`, the Inhibition is listed as 10.31% in assay [1] and 19.65% in assay [2].

As to `O=C(CBr)NCc1ccccc1`, the Inhibition in assay [1] is reported as 46.96%; in assay [2] it was 14.62%. On to `NNC(=O)c1cccnc1` [NICOTINIC ACID HYDRAZIDE], for which the figures for the Inhibition in assay [1] and in assay [2] were 11.6% and 15.76%, respectively.

Turning to `CCOC(=O)c1cn(Cc2ccccc2)c2ccccc12`, the Inhibition in assay [1] was 3.83%; in assay [2], -2.16%. For `COc1cc(C2C(C#N)=C(N)Oc3c2ccc2ccccc32)cc(OC)c1OC` (configuration not stated) the same measures were 6.42% and 8.07%.

With `N#CC(C#N)=Cc1ccc(Cl)cc1`, the Inhibition in assay [1] was determined as 7.12%; in assay [2], 5.89%. As to `C#CCN(C)Cc1cc2cc(OC(=O)N(C)C)ccc2n1C`, the Inhibition in assay [1] is listed as -2.15%; in assay [2], -5.14%. For `CCOC(=O)C1=C(C)OC(=O)CC1c1ccccc1` (configuration not stated), the Inhibition in assay [1] was 23.21%; in assay [2] it was -9.36%. For `C#CCN1CCc2nc3nc(Cl)c(C#N)cc3c(N)c2C1`, the values for the Inhibition in assay [1] and in assay [2] were 26.25% and -10.74%, respectively. For the compound `C#CCN1CCc2nc(N)c(C#N)c(-c3ccccc3)c2C1`, the Inhibition in assay [2] (32 ug/mL) is -14.9% and -16.29%. Regarding `CCOC(=O)c1cc2cc(OC(=O)NC3CCN(Cc4ccccc4)CC3)ccc2[nH]1`, the Inhibition is given as 20.68% in assay [1] and -6.09% in assay [2].

As for `Nc1c2c(nc3ccccc13)CCN(Cc1ccccc1)C2`, the Inhibition in assay [1] was found to be 9.97%; in assay [2], 1.56%. The matching figures for `Cc1ccccc1C=C(C#N)C#N`: 3.49% and 0.38%.

`CCOC(=O)C1=C(OC)OC(=O)CC1c1ccccc1` (configuration not stated): the Inhibition is 39.56% in assay [1] and -6.33% in assay [2].

For the compound `NNC(=O)c1cn(Cc2ccccc2)c2ccccc12`, the figures for the Inhibition in assay [1] and in assay [2] were 1.65% and 1.53%, respectively. As for `CN1CC=C(c2cccn2C)CC1`, the Inhibition in assay [1] is 10.32%; in assay [2], 19%. The matching figures for `Cl.ClCCN1CCCCC1`: 28.78% and 20.05%. Consider `Cc1ccc(C=C(C#N)C#N)cc1`, for which the Inhibition in assay [1] amounted to 8.41%; in assay [2], 8.38%. The matching figures for `COc1ccc2c(c1)cc(C[N+](C)(C)C)n2C.[I-]`: 13.5% and 12.23%. For `COc1ccc(C=C(C#N)C#N)cc1OC` the same measures were 14.77% and 13.47%. The matching figures for `NNCCCc1c[nH]c2ccccc12.O=C(O)/C=C/C(=O)O`: 18.22% and 27.72%. As to `Cl.ClCCN1CCCC1`, the Inhibition in assay [1] came out at 22.74%; in assay [2], 7.3%. `CCOc1nc2nc(C)c(C(=O)O)cc2c(-c2ccccc2)c1C#N`: the values for the Inhibition in assay [1] and in assay [2] were 17.86% and -10.47%, respectively. The matching figures for `O=C(N1[C@H]2CC[C@@H]1C(c1nnn[nH]1)C2)C(F)(F)F` (some centres not stated): 26.59% and -6.69%. For `C#CCN1CCc2nc3nc(OC)c(C#N)cc3c(N)c2C1` the same measures were 26.45% and -2.8%. For `CCOC(=O)C1=C(C)NC(=O)CC1c1ccccc1` (configuration not stated) the same measures were 39.69% and -3.27%. For `Cc1ccc(S(=O)(=O)N2[C@H]3CC[C@@H]2CC3)cc1`, the Inhibition in assay [1] is 28.46%; in assay [2] it was -2.06%. For `OCC(Cc1cnc[nH]1)NCc1ccccc1` (configuration not stated) the same measures were 6.92% and 2.95%. The matching figures for `CC1CC(=O)Nc2nc3c(c(N)c21)CCCC3` (configuration not stated): 27.94% and -10.32%. For `N#CCC(=O)c1ccccc1` the same measures were 30.68% and 18.52%. For the compound `C#CCN(C)Cc1cc2cc(OCc3ccc(OC(=O)N(C)C)c4ncccc34)ccc2n1C`, the Inhibition in assay [1] was 7.52%; in assay [2], -14.26%. For `Nc1c2c(nc3c1C(c1ccccc1)CC(=O)N3)CCCC2` (configuration not stated) the same measures were 28.94% and 0.15%. With `C#CCN(C)Cc1cc2cc(OCCCC3CCN(Cc4ccc(OC(=O)N(C)C)c5ncccc45)CC3)ccc2n1C`, the values for the Inhibition in assay [1] and in assay [2] were 11.25% and -10.82%, respectively.

For orientation: Inhibition means the change of the read-out against control, counted positive when it falls.
